Here are results for ten molecules from the supplement of paper PMC10105736.

Common to all, as to experiment: MAPPIT interaction score (arbitrary units); higher = stronger binary interaction signal, active = hit call of the paper
One experiment addresses fwe. As to conditions: MAPPIT configuration: N-C; pair source set: screen_4;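 active = MAPPIT score above the 99th percentile of random reference set scores in the same batch; inactive = at or below it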.
A further experiment deals with gukh. As to conditions: MAPPIT configuration: N-C; pair source set: Lit-BM-16.
The next experiment concerns the target mRpL39. As to conditions: MAPPIT configuration: N-N; pair source set: DPIM.
The target of another experiment is gsb-n. As to conditions: MAPPIT configuration: N-N; pair source set: Finley_Y2H.
In a further experiment the target is emb. To be noted: MAPPIT configuration: N-N; pair source set: Lit-BM-16.
Another experiment concerns the target glob1. To be noted: MAPPIT configuration: N-N.
Another experiment addresses grp. To be noted: MAPPIT configuration: N-N; pair source set: DPIM.
The next experiment addresses fon. As to conditions: MAPPIT configuration: N-N; pair source set: Finley_Y2H.
Another experiment has as its target flw. As to conditions: pair source set: Lit-BM-16.
The target of the next experiment is fz. To be noted: MAPPIT configuration: N-C; pair source set: Lit-BM-16.
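Note: HEK293T cells with Epo stimulation, STAT-responsive firefly luciferase reporter, fold induction versus unstimulated cells divided by the larger fold induction of two negative controls lacking either bait or prey.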

B1: Arl8 (protein)
chain: MLALINRILEWFKSIFWKEEMELTLVGLQFSGKTTFVNVIASGQFAEDMIPTVGFNMRKITRGNVTIKVWDIGGQPRFRSMWERYCRGVNAIVYMVDAADLDKLEASRNELHSLLDKPQLAGIPVLVLGNKRDLPGALDETGLIERMNLSSIQDREICCYSISCKEKDNIDITLQWLIQHSKSQSR
B1: the MAPPIT interaction score in the experiment with fwe is 3.21 (inactive).

B2: dlg1 (protein)
chain: MPVKKQEAHRALELLEDYHARLSEPQDRALRIAIERVIRIFKSRLFQALLDIQEFYELTLLDDSKSIQQKTAETLQIATKWEKDGQAVKIADFIKSSNLNRNCAYEFNNDASSNQTNQSALNQNPIANNVSAQAQAEALSRTFKSELEEILNQRMRIESDTENAKEPTVEQQQKQQQAQQRSSRSPQQQNPQQQQGSKSRSGSQTVNGDDSWLYEDIQLERGNSGLGFSIAGGTDNPHIGTDTSIYITKLISGGAAAADGRLSINDIIVSVNDVSVVDVPHASAVDALKKAGNVVKLHVKRKRGTATTPAAGSAAGDARDSAASGPKVIEIDLVKGGKGLGFSIAGGIGNQHIPGDNGIYVTKLMDGGAAQVDGRLSIGDKLIAVRTNGSEKNLENVTHELAVATLKSITDKVTLIIGKTQHLTTSASGGGGGGLSSGQQLSQSQSQLATSQSQSQVHQQQHATPMVNSQSTEPGSRYASTNVLAAVPPGTPRAVSTEDITREPRTITIQKGPQGLGFNIVGGEDGQGIYVSFILAGGPADLGSELKRGDQLLSVNNVNLTHATHEEAAQALKTSGGVVTLLAQYRPEEYNRFEARIQELKQQAALGAGGSGTLLRTTQKRSLYVRALFDYDPNRDDGLPSRGLPFKHGDILHVTNASDDEWWQARRVLGDNEDEQIGIVPSKRRWERKMRARDRSVKFQGHAAANNNLDKQSTLDRKKKNFTFSRKFPFMKSRDEKNEDGSDQEPFMLCYTQDDANAEGASEENVLSYEAVQRLSINYTRPVIILGPLKDRINDDLISEYPDKFGSCVPHTTRPKREYEVDGRDYHFVSSREQMERDIQNHLFIEAGQYNDNLYGTSVASVREVAEKGKHCILDVSGNAIKRLQVAQLYPVAVFIKPKSVDSVMEMNRRMTEEQAKKTYERAIKMEQEFGEYFTGVVQGDTIEEIYSKVKSMIWSQSGPTIWVPSKESL
As to B2, the MAPPIT interaction score with gukh is 1.68 (inactive); with mRpL39, 0.743 (inactive).

B3: slp2 (protein)
chain: MVKIEEGLPSSEISAHSLHFQHHHHPLPPTTHHSALQSPHPVGLNLTNLMKMARTPHLKSSFSINSILPETVEHHDEDEEEDVEKKSPAKFPPNHNNNNLNTTNWGSPEDHEAESDPESDLDVTSMSPAPVANPNESDPDEVDEEFVEEDIECDGETTDGDAENKSNDGKPVKDKKGNEKPPYSYNALIMMAIRQSSEKRLTLNGIYEYIMTNHPYYRDNKQGWQNSIRHNLSLNKCFVKVPRHYDDPGKGNYWMLDPSAEDVFIGGSTGKLRRRTTAASRSRLAAFKRSLIGPMFPGLAAYPQFGQFLTYPPTAPSLLASMYQRYNPFAPKGGPGHPGLPPGLPGLPGPPGPQGPPGPPPPPFVAPPTSSELYQRLQYQQLLHQHAAAAALAAHQRQLSVAAASAASQPPPTHHHPHLAVGQAPLSPGGDSPGPSPQPLHKPVTVVSRNS
Consider B3, for which, in the experiment with gsb-n, the MAPPIT interaction score was -0.371 (inactive).

B4: mbo (protein)
chain: MSLTDVLELNKTELFAKIRNGLPVVQRTQNLLDCKDDLLFAWHAKDSCLLVRNWRSSLAAKVNIQFQTLIPSSLVSLEVDRVLASNEGSLVALSGPRGVVIMELPRRWGPDGYYKDGKPVITCRTFGLDTQLFLKNPHLEVRQVRWHPHSVSDSTLLVLLNNNTIRVYNHSKLRHVWQVGPPVLRSGANNSLCDFGELAVDFDIAPAAKPRVTEPETAGNNETTLDKSNKTLVAAKSLPKQERIEWPMVVLRENGNIYILMTGVDSENTRLQGPVTITPQAHDNYGLESCALMIIPSLPPTIVIAESNGKLHHALLMEAEATEHSFNEVDDSVLIEPAEYVVHVLETVELELGISAPATGKEGGNCPIYLKRDLINELRYFAYHNAGLHAVTVSFIAELQRYLESESDEDRLELAVSASAEYILCTKFDSSETVNAVFGLALLQIPAGIVLLLGSGQVISLKLVIDAQLLVTPNENKPVDSEVSQQESGPPFVDTIKSLLQRSVNQPILADKLSSPSAQESFELLNQAIEVLREQYLKRHDLVRAAFTRHINQIQLKKEQQLQEIQDLEQERELISERAHKLAERFEEISYNQELLVRKCNALMQRANASLPNSVIAEREFSQEVIRLNKVTQSLAAGLETAKKTFNKQRYHIAQSQEDLKKNAYELPEKQHRTITEILTQLTGEIDRQITDVKRINKIVGI
Take B4: in the experiment with emb, the MAPPIT interaction score is 0.0885 (inactive).

B5: MED6 (protein)
chain: MASRQMTNDHLRLSWHDTQMMATLSPQTVMDYFCRKSNPFYDHMCNNETVRMQRLGPEHLHNMIGLEYILLHVAEPILYVIRKQHRHNPSEATPIADYYIIGGTVYKAPDLANVINSRILNTVVNLQSAFEEASSYARYHPNKGYTWDFSSNKVFSDRSKSDKKDANSAKDENSGTLFQKQRVDMLLAELLRKFPPPIPPMLQNLQQPPPAGDDLNTARNASEMNNATGPLDIKTEGVDMKPPPEKKSK
Regarding B5, the MAPPIT interaction score in the experiment with glob1 (pair source set: Lit-BS-16) was -0.386 (inactive).

B6: CG6724 (protein)
chain: MDVDNGEGQVQVHLKTKQEHYAVPDVPYAIDGTVTTVELNTFVNALLRQKDGSSDTDFDFLVFDEYLRGRLCDHLREKAISFEDAIEIEYVERFPAPEPQDCLLHDDWVSAVKARGKWILSGCYDNTLNLWTNKGKHILTISGHTAPIKAVDWISLDEETGRFVSTSQDQTAMLWQWNVGSNSVECVSVCKGHERGVDSVSVSPDGLRFATGSWDTMLKVWSAELDDAVEGSSKRMKESGVRTPKITLQGHRESVSAVQWMDATTLLTGSWDHTLKVWDLSLEGIKTEISTNKSIFDASYSKLNRLILTASADKNLRLYDPRTNQGSVVRNTYLGHNAWVQTVMWSTTEEFLFVSGAYDNQNKLWDCRSPKAPLYDLLGHGEKVLDIDWSNPKYIVSGGVDNTVRVFKSRKALAEEAETK
In the case of B6, the MAPPIT interaction score with grp was 0.11 (inactive).

B7: Slh (protein)
chain: MLTLRERQINAIKQMLNLNSQQPKALAAEPVWKILIYDRVGQDIISPIISIKELRELGVTLHVQLHSDRDSIPDVPAIYFCLPTDENLDRIQQDFSSGLYDVYHLNFLAPITRSKIENLAAAALHAGCVANIHRVYDQYVNFISLEDDFFILKHQQSDQLSYYAINRANTRDEEMEALMDSIVDSLFALFVTLGNVPIIRCPRNSAAEMVARKLEKKLRENLWDARANLFHMDATQAGGGVFSFQRPVLLLLDRNMDLATPLHHTWSYQALVHDVLDLGLNLVYVEDETASAGARKKPKACDLDRNDRFWMTHKGSPFPTVAEAIQEELESYRNSEEEIKRLKTSMGIEGESDIAFSLVNDTTARLTNAVNSLPQLMEKKRLIDMHTKIATAILNFIKARRLDSFFEIEEKVMSKQTLDRPLLDLLRDGEFGQAEDKLRLYIIYFICAQQLPESEQERLKEALQAAGCDLTALAYVQRWKGIMNRSPSISQATQYEGGGTKTVSMFTKLVSQGSSFVMEGVKNLVVKRHNLPVTKITEQVMECRSNAETDDYLYLDPKLLKGGEVLPKNRAPFQDAVVFMVGGGNYIEYQNLVDFIKQKQTSNVQRRIIYGASTLTNARQFLKELSALGGEIQSPTATS
On to B7, for which, in the experiment with fon, the MAPPIT interaction score is -0.252 (inactive).

B8: eIF2gamma (protein)
chain: MATAEAQIGVNRNLQKQDLSNLDVSKLTPLSPEVISRQATINIGTIGHVAHGKSTVVKAISGVQTVRFKNELERNITIKLGYANAKIYKCDNPKCPRPASFVSDASSKDDSLPCTRLNCSGNFRLVRHVSFVDCPGHDILMATMLNGAAVMDAALLLIAGNESCPQPQTSEHLAAIEIMKLKQILILQNKIDLIKESQAKEQYEEITKFVQGTVAEGAPIIPISAQLKYNIDVLCEYIVNKIPVPPRDFNAPPRLIVIRSFDVNKPGCEVADLKGGVAGGSILSGVLKVGQEIEVRPGVVTKDSDGNITCRPIFSRIVSLFAEQNELQYAVPGGLIGVGTKIDPTLCRADRLVGQVLGAVGQLPDIYQELEISYYLLRRLLGVRTDGDKKGARVEKLQKNEILLVNIGSLSTGGRISATKGDLAKIVLTTPVCTEKGEKIALSRRVENHWRLIGWGQIFGGKTITPVLDSQVAKK
Consider B8, for which, in the experiment with glob1 (pair source set: RRS), the MAPPIT interaction score is 0.425 (inactive).

B9: Nop17l (protein)
chain: MSASRSRNKQSKLCDDERLDISRDEFNRFQEAFGKEEFRKLFFDYVDEIQDPENRKIYESEITQLEKERGVEVRFIHPKPGFVIKTALDGELKCFINIASCEEIQRPKNEVATDPSSGSRGLSWSIPMAQTTSRDDFDAKNNHCKVFDVVFHPDALHLAMRNKQFRQCLIDTALDAIEREYKVSLDRANLKFPKLDYKGIPRPTVIRKMADNPTAEEQEPHPLAHMFPTKPPAPGKQEPRVLPMKTKPSPVPEFTVPRYTIKHSHDVDLSEYTDELDAKLHVTVPRSLVVEIELPLLRSTAECQLDVTSKSIYLFSERQGAKYRLKLDLPFIVDDKAGRARFDTDMRRLSITLPVVRKSIQEQAQMHETLRHFSREDSGVELHSNSESPVEEDPDGELSDSKADISETSSPSVAPANSPFLKSSVHYQLPSKFDCNVLDNVMAFVLHVPNVQPDSIEQLREQRSLHLKFATIGSGYYPTHYAFYVELSAEHEDSSIESAEAEAWDNNVVLKLCLNSQSETPASYLAGLDATELKEYPVHGQYHVKSKGKVNAKKDNAPLDVKFERNQEGHALKVTIRPGTKEEEEDKENQDQEPESDQQQQQQVQNKKPGKKQRKKNKKERSLSESACADMILQEPLAKTNELQPRATFKLPPQRKQRSYSECNDSTGRSHRGILKRFSRYGPRPSMSDSWSSIDDSSSYSCSVDASGTSLFSQSFGGIPEEDRSDAGLSESCKKTVRFNDHIMKQVFRLDSSILGQRKKNQKRRDLKLRAQQRRLSEGDSVDYEETRGSALKQEENPSRNCNDSGLDLTGAAGAHSNNNESDAKNTMMFEMDD
In the case of B9, the MAPPIT interaction score in the experiment with flw (MAPPIT configuration: N-C) is 3.31 (inactive); with flw (MAPPIT configuration: N-N) it was 0.884 (inactive).

B10: Patj (protein)
chain: MHLSADISSALQQIEAVKKGIDESDDPKLQMQTAESLSTILGILQDPVFRTIVHVQDSLSELNAQLAQHPSMLPNDFDIDVAGNLVLSLNGGEVMYDFDEQRSSSHSHSAPGSPDKSGGVGEEPRPQSQNSKGAGVADLYATDYAQIQAIELVNDGTGLGFGIIGARNSGVIVKTILPGGVADKDGRLRSGDHILQIGDVNLHEMVSEQVAAVLRQSGTHVRLVVARPVEQSVPTPQYALEPGTAVVPTRVLVDPAELERYLISTGYPEIFGESSTASTPQTTTEDDRFVYRGETSMLIDPNIDLEELLALPETEKLQVELKKDANGLGITIAGYVCEKEELSGIFVKSVSPGSAADLSGRIRVNDRIIEVDGQSLQGYSNHQAVELLKKSGQVVNLRLERYLRGPKFEQLQQAIAANDKLPSSAPGTPSRAPMPTPVATTSSATTTPSRSITRELEEEALPAPEAFMTTPPSVTTMTTTTLSSFGAGKQLVAVRDSLDGSTKIIPTEVVPLADKTEAKNSGVITRHKYYTDPELSDDAETEIIRKWQKIVGSDVEVIVAQIKKFAVGGLGISLEGTVDVEGGREVRPHHYIRSILPDGPVGVNGVLRSGDELLEVNGERLLGMNHLEVVAILKELPLDVRMVCGRNRNSSLLPFSDDTLKKLSNNFENLLPATDRLVKAKSDGSLATAGSVADGDSVAAAAASFSKLKSRSLEPLTGLAMWSSQPQIIELVKGDRGLGFSILDYQDPLDPNDTLIVIRSLVPGGVAQLDGRLIPGDRLLFVNSINLENASLDQAVQALKGASKGVVRIGVAKPLPMTDNSLKACSNASTTSEETLDAQPSPPALPTVAPPAMPPSASMGAEPDLIPDWRN
For the molecule B10, the MAPPIT interaction score with fz is 2.4 (inactive).
